# GLP1R inv ag = qHTS of GLP-1 Receptor Inverse Agonists (Inhibition Mode) | Glucagon-like peptide 1 receptor (Homo sapiens), P43220 | HEK293 GLP-1R CRE-luciferase, luminescence, 24 h; GLP-1R form is constitutively active | Potency, µM (highest dose often 38.3 µM), actives largely listed as inhibitors | 1.6% of 410,000 active; further: nearly all actives have a fitted effect of over 55% in size
# Target sequence (P43220 whole entry, looked up): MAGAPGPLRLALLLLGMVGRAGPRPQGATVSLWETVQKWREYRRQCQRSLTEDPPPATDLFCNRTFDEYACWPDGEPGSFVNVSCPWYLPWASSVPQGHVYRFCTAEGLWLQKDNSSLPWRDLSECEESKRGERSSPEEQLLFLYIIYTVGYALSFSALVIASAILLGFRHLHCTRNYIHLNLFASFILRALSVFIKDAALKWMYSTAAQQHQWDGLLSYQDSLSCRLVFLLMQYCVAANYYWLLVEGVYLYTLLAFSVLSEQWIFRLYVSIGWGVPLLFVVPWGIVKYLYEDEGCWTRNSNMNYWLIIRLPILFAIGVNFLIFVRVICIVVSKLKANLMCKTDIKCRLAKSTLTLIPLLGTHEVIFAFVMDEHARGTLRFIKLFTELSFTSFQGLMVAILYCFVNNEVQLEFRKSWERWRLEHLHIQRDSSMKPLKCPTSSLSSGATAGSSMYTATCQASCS
#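 qHTS in 1536-well format: reporter HEK293 cells expressing constitutive GLP-1R activity in DMEM + 10% Nu serum, 24 hr with compounds at 37 deg C, luminescence read after 12 min with detection reagent.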
# BRCA1 expr act = qHTS Assay to Identify Small Molecule Activators of BRCA1 Expression | Potency, µM (top dose mostly 46.1 µM), usual class: activators | 1.1% of 380,000 active | MCF7-BRCA1-FFLuc reporter, luminescence, 48 h; response scale: scaled: vehicle 0%, 10 µM genistein 100%; further: nearly all actives have a fitted effect of over 80% in size
#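 MCF7-BRCA1-FFLuc, 2000 cells/well; 2 h attach, 37 °C/5% CO2; compound 48 h; luciferase substrate 15 min; luminescence end-point. Norm. to genistein 10 microM max activation and DMSO; concentration-response curves fitted.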
# GLP1R cytotox = qHTS of GLP-1 Receptor Inverse Agonists: Cytotox Screen; HEK293 cAMP-luciferase reporter cells, luminescence, 24 h; Potency, µM (highest dose often 38.3 µM), usual class: inhibitors; 0.13% of 410,000 active; AID 624418, 2012;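 further: loss of luciferase light is scored as toxicity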
#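 Compound-treated cells are incubated 24 hr at 37 deg C under 5% CO2 after a 12 hour attachment period, then luciferase detection reagent is added and luminescence is measured following 12 min at room temperature; lowered signal indicates toxicity.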
# Mito fusion yeast = qHTS Assay for Small Molecule Inhibitors of Mitochondrial Division or Activators of Mitochondrial Fusion; S. cerevisiae fusion-defective mutant growth rescue, CellTiterGlo 48 h; Potency, µM (top dose mostly 46.1 µM), most hits filed as activators; 0.23% of 320,000 active; AID 485298, 2010; further: nearly all actives have a fitted effect of over 45% in size
#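 Temperature-sensitive fusion-defective S. cerevisiae (e.g. fzo1-1, mgm1-5) were grown with compound in YPEG medium (3% ethanol, 3% glycerol) for 48 hours at 37C. Growth rescue was measured as viability by CellTiterGlo luminescence after 10 minutes at ambient.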
# GLP-1R agonist = qHTS of GLP-1 Receptor Agonists; 0.007% of 380,000 active; Potency, µM (highest dose often 45.6 µM), hits mostly activators; AID 624172, 2012; HEK293 GLP-1R CRE-luciferase, luminescence, 4-6 h; cells express a hypersensitive GLP-1R form; Glucagon-like peptide 1 receptor (Homo sapiens), P43220
# Numbers stand for hits; 0 = inactive; ? = inconclusive; - = no result shown; [ ] = remark or other dose. Shown are actives, neighbours in structure and some others; about 2.8% of the full set was active somewhere. The call rests on the fitted dose curve; in most records, active means well fitted curve in the direction sought with a large enough effect; inconclusive means small, poorly fitted or top-dose-only effect, or another doubt; inactive means no such curve, though single readings can be large; an effect the other way counts as inactive or inconclusive.
SMILES,GLP1R inv ag,BRCA1 expr act,GLP1R cytotox,Mito fusion yeast,GLP-1R agonist
Clc1cccc(Cl)c1CNC1CCCC1,0,0,0,0,0
COc1ccccc1C=NNC(=O)NN=Cc1ccccc1OC,?,0,0,-,0
Cc1cccc(CN(CC(=O)N/N=C/c2cccs2)S(=O)(=O)c2ccc(Cl)cc2)c1,8.91µM,0,0,0,0
O=C(N/N=C/c1ccc2ccccc2c1)c1ccc(COc2ccc3c(c2)CCC3)o1,0,2µM,?,0,0
CCOc1ccc(/C=N/Nc2ccccn2)cc1OC,0,11µM,0,0,0
O=C(Nc1ccccc1)c1ccc2c(c1)OCCO2,0,?,0,0,0
COc1cccc(NC(=O)CN(C)CC(=O)Nc2cccc(C(F)(F)F)c2)c1,7.1µM,0,0,0,0
COc1cccc(N2CCN(S(=O)(=O)c3ccc4c(c3)oc(=O)n4C)CC2)c1,0,0,0,0,0
Cc1cccc(C)c1-n1c(C)cc(/C=N/NC(N)=S)c1C,11µM,0,?,0,0
COc1ccc(OC)c(-n2cnc3cc(C(=O)NC4CCCCCC4)ccc32)c1,0,-,0,-,-
CCOC(=O)C1(C)CCCN(C(=O)c2cc(OC)c(OC)c(OC)c2)C1 (centres undefined),0,0,0,-,0
O=C(Nc1cc(Cl)ccc1Oc1ccccc1)c1ccccc1F,?,0,0,0,0
CC(C)NC(=O)c1[nH]nc2c1CCc1ccccc1-2,?,2µM,0,0,0
N#Cc1c(C(F)(F)F)cc(=O)n2c1[nH]c1ccccc12,?,0,0,0,0
O=C(CSc1n[nH]c(-c2ccccc2)n1)Nc1ccc(Br)cn1,?,0,0,0,0
Cn1cccc1CC(=O)N/N=C/c1cc([N+](=O)[O-])ccc1Cl,0,0,0,0,0
COCCNC(=S)N/N=C(\C)c1ccc(OC)cc1,?,0,?,0,0
O=C(c1cccc([N+](=O)[O-])c1)n1nc(-c2ccccc2)nc1NCc1ccccc1,0,10µM,0[1.53 µM],0,0
CN1CCC(OC(c2ccccc2)c2ccc(Cl)cc2)C1 (centres undefined),3.2µM,0,?,-,0
CCN1C(=O)[C@H]2[C@H]3CN=C(SCc4ccc(C#N)cc4)N3[C@@](C)(C(=O)OC)[C@H]2C1=O,0,0,0,-,0
Cc1cccc(NC(=S)N(CCCN(C)C)Cc2cc3cc4c(cc3[nH]c2=O)OCO4)c1,0[7.66 µM],0,0[7.66 µM],0,0
CCCc1c(C(=O)N/N=C/c2ccccc2OCc2ccc(F)cc2)nnn1-c1nonc1N,0,0,0,0,0
CCC/C=C/c1ccc(CN2C(CC(C)C)C(=O)N(Cc3cn(CCC4OCCO4)nn3)CCS2(=O)=O)cc1 (centres undefined),?,0,0,-,0
COc1cc(NC(=O)c2cc([N+](=O)[O-])ccc2N2CCOCC2)ccc1NC(=O)c1ccco1,0,0,0,0,0
COC(=O)c1c(-c2ccc(OC)c(OC)c2)csc1N,0,0,0,0,0
SMILES,GLP1R inv ag,BRCA1 expr act,GLP1R cytotox,Mito fusion yeast,GLP-1R agonist
Cc1cc(/C=N/NC(=O)c2ccoc2C)cc(C)c1O,0,7.94µM,0,-,0
CCOC(=O)CNc1ncc([N+](=O)[O-])cc1C#N,0,0,0,0,0
CCOc1ccc(/C=N/OCC(=O)Nc2ccc(OCc3ccccc3)cc2)cc1OC,0,7.94µM,0,0,0
O=C(Nc1nc(-c2ccco2)c(-c2ccco2)s1)c1c(F)cccc1Cl,?,0,0,12.6µM,0
C=CCn1c(C)nc2c(sc3nc4c(cc32)COC(C)(C)C4)c1=O,0,6.31µM,0,0,?
COc1nc(-c2cccc([N+](=O)[O-])c2)nc2ccccc12,0,0,0,0,0
Cc1ccccc1NS(=O)(=O)c1ccc(C(=O)NCC(c2ccco2)N2CCCCC2)cc1 (centres undefined),10µM,0,0,0,0
Cn1ccnc1SCC(=O)Nc1ccc(Oc2ccccc2)cc1,?,10µM,0,0,0
COc1ccccc1-c1ccc(NC2CCCCC2)nn1,0,7.08µM,?,0,0
CCOC(=O)C1CCN(C(=O)COc2ccc(S(=O)(=O)NC(C)C)cc2Cl)CC1,0,0,0,0,0
O=C(/C=C/c1ccco1)N1CCN(c2ccc(F)cc2)CC1,0,0,0,0,0
COc1cc(NC(=O)c2ccccc2Cl)ccc1NC(=O)c1cccs1,0,6.31µM,0,0,0
N#CCC(=O)N/N=C/c1cn(Cc2ccccc2C#N)c2ccccc12,0,0,0,0,0
CC1C(=O)N2CCCc3cc(S(=O)(=O)N(C)c4ccccc4)cc1c32 (centres undefined),0,0,0,0,0
COc1ccc(NC(=O)Nc2ccc(F)c(Cl)c2)cc1,?,?,0,0,0
Cc1ccc(C)c(-n2cc(CNCCCn3cccn3)c(-c3ccccc3)n2)c1,11µM,0,0,0,0
CN1CCN(CCC(=O)Nc2ccc(OCc3ccccc3)cc2)CC1,0,11µM,0,0,0
Cc1onc(-c2c(F)cccc2Cl)c1C(=O)c1ccc(F)cc1,?,0,0,0,0
Fc1ccc(NC(=S)Nc2nccs2)cc1,?,3.16µM,?,0,0
Clc1ccc(-c2nc3ccccn3c2CN2CCCCC2)cc1,10µM,0,?,0,0
Cc1ccccc1CC1CCN(CCCNC(=O)Nc2ccccc2)CC1,10µM,0,0,0,0
O=C(NCCN1CCOCC1)c1noc2c1CCc1ccccc1-2,0,7.9µM,0,0,0
CCOc1ccccc1NC(=O)Nc1ccccn1,0,0,0,0,0
CCCn1nnc(NC(=O)c2cccnc2Cl)n1,0,0,0,0,0
CCC(NS(=O)(=O)c1ccc(OC)cc1)C(=O)O (centres undefined),0,0,0,0,0
Cn1c(=O)n(CCc2ccccc2)c(=O)c2c1nc1n2CCCN1CCc1ccccc1,2.24µM,0,0,?,0
